Laboratory results: PubChem BioAssay (NCI)
“And” between values parts separate entries of the source, which are not always exact repeats. Equal entries are not always repeated. The panel holds about 83,000 compounds, 20% with a hit somewhere; the sample as a whole holds those more often.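 Single-concentration screen, 48 h exposure, 96-well plates. Endpoint: percent growth. Below 10 = active.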 The source made the active and inactive calls. Starred links: 1 amine or outer side, 2 acyl side, 3 side chain; linkers in the order of their positions; H or OH if unused. Positions of bridges follow the written chain, without caps; N, C: chain ends. Non-standard residues stand in square brackets, D forms with d. Residues, ends and D or L forms follow the SMILES beside them. Chains are numbered I, II in the order given. Actinocin(9to1) = Cc1c2oc3c(C)ccc(C(=O)[*:1])c3nc-2c(C(=O)[*:2])c(N)c1=O; aThr = C[C@H](O)[C@H](N)C(=O)O; NMeV = CN[C@H](C(=O)O)C(C)C; Sar = CNCC(=O)O

Legend:
Experiment in all cases: NCI-60 one-dose screen, 48 h (100 = growth as untreated, 0 = no growth, -100 = all killed)
[1] = system: UACC-62 melanoma
[2] = system: DU-145 prostate
[3] = system: K-562 leukemia
[4] = system: MALME-3M melanoma
[5] = system: MDA-MB-231 breast
[6] = system: RXF 393 renal
[7] = system: SF-268 CNS
[8] = system: SF-295 CNS
[9] = system: UACC-257 melanoma
[10] = system: HCT-15 colon
[11] = system: HT29 colon
[12] = system: SNB-75 CNS
[13] = system: SNB-19 CNS
[14] = system: U251 CNS
[15] = system: PC-3 prostate
[16] = system: SK-MEL-5 melanoma
[17] = system: LOX IMVI melanoma
[18] = system: SK-MEL-2 melanoma
[19] = system: EKVX NSCLC
[20] = system: SF-539 CNS

Measured: growth

Cc1ccc2nc(N/N=C/c3ccc(C)s3)cc(C)c2c1
active: [1]; 100 µM -99.1% and -100%

COc1cc(C(C)(C)C)cc(OC)c1C(O)(c1c(OC)cc(C(C)(C)C)cc1OC)c1c(OC)cc(C(C)(C)C)cc1OC
active: [2]; 10 µM -100% | [3]; 10 µM -89.4% | [4]; 10 µM -80.8% | [5]; 10 µM -85.2% | [6]; 10 µM -27.4% | [7]; 10 µM -77% | [8]; 10 µM -78.9% | [9]; 10 µM -46.1% | [10]; 10 µM -85.8% | [11]; 10 µM -100% | [12]; 10 µM -94.1% | [13]; 10 µM -96.1% | [14]; 10 µM -91.6% | [15]; 10 µM -86.8% | [16]; 10 µM -93.7% | [1]; 10 µM -86.3% | [17]; 10 µM -69.2% | [18]; 10 µM -59.1% | [19]; 10 µM -50.5%

CN(C)CCC(=O)c1c[nH]c2ccccc12
inactive: [2]; 10 µM 111% | [4]; 10 µM 105% | [5]; 10 µM 115% | [6]; 10 µM 126% | [7]; 10 µM 115% | [8]; 10 µM 99.7% | [20]; 10 µM 103% | [9]; 10 µM 115% | [10]; 10 µM 110% | [11]; 10 µM 101% | [12]; 10 µM 99.8% | [13]; 10 µM 112% | [14]; 10 µM 106% | [15]; 10 µM 84.3% | [16]; 10 µM 113% | [1]; 10 µM 113% | [17]; 10 µM 103% | [18]; 10 µM 105% | [19]; 10 µM 111%

Cc1cc(NCCCN(C)C)c2ccc3c(ccc4c(NCCCN(C)C)cc(C)nc43)c2n1
active: [2]; 10 µM -92.6% | [3]; 10 µM -52.9% | [4]; 10 µM -89.2% | [5]; 10 µM -77.4% | [6]; 10 µM -83.4% | [7]; 10 µM -86.1% | [8]; 10 µM -76.2% | [20]; 10 µM -96% | [9]; 10 µM -51.6% | [10]; 10 µM -34.6% | [11]; 10 µM -50.9% | [12]; 10 µM -90% | [13]; 10 µM -32.8% | [14]; 10 µM -30.5% | [15]; 10 µM -56.3% | [16]; 10 µM -97.6% | [1]; 10 µM -96.9% | [17]; 10 µM -76% | [18]; 10 µM -62.8% | [19]; 10 µM -34.1%

CSc1ccc2c(c1)C(N1CCN(C)CC1)Cc1ccccc1S2 (configuration not stated)
active: [4]; 10 µM -46.6% | [5]; 10 µM -11.6% | [9]; 10 µM -61.6% | [11]; 10 µM -15.9% | [12]; 10 µM 0.687% | [16]; 10 µM -86.6% | [1]; 10 µM -69.5% | [17]; 10 µM -5.64%
inactive: [2]; 10 µM 34% | [6]; 10 µM 25.1% | [7]; 10 µM 36.7% | [8]; 10 µM 44.1% | [20]; 10 µM 60.1% | [10]; 10 µM 10.3% | [13]; 10 µM 54.7% | [14]; 10 µM 33.3% | [15]; 10 µM 26.5% | [19]; 10 µM 55.9%

Cc1c2oc3c(C)ccc(C(=O)N[C@@H]4C(=O)N[C@H](C(C)C)C(=O)N5CCC[C@H]5C(=O)N(C)CC(=O)N(C)[C@@H](C(C)C)C(=O)O[C@H]4C)c3nc-2c(C(=O)N[C@@H]2C(=O)N[C@H](C(C)C)C(=O)N3CCC[C@H]3C(=O)N(C)CC(=O)N(C)[C@@H](C(C)C)C(=O)O[C@H]2C)c(N)c1=O (I: [aThr][dV]P[Sar][NMeV] / II: [aThr][dV]P[Sar][NMeV]; ester I:1-I:C, II:1-II:C; linker I:N-II:N via Actinocin(9to1))
active: [2]; 10 µM -30.5% | [3]; 10 µM 0.49% | [4]; 10 µM -61.4% | [5]; 10 µM -2.13% | [6]; 10 µM -45.9% | [7]; 10 µM -9.34% | [8]; 10 µM -8.12% | [20]; 10 µM -54.7% | [9]; 10 µM -29.8% | [10]; 10 µM 2.4% | [11]; 10 µM -24.1% | [12]; 10 µM -73.6% | [13]; 10 µM -0.258% | [14]; 10 µM 6.96% | [15]; 10 µM 0.295% | [16]; 10 µM -94.8% | [1]; 10 µM -74.5% | [17]; 10 µM 9.98% | [18]; 10 µM -53.1% | [19]; 10 µM -11%
inactive: [2]; 0.0025 µM 41.6% | [3]; 0.0025 µM 18.8% | [4]; 0.0025 µM 66.3% | [5]; 0.0025 µM 64.2% | [6]; 0.0025 µM 31.1% | [7]; 0.0025 µM 46.1% | [8]; 0.0025 µM 62.4% | [20]; 0.0025 µM 25.5% | [9]; 0.0025 µM 30.6% | [10]; 0.0025 µM 74.4% | [11]; 0.0025 µM 29.4% | [12]; 0.0025 µM 39.6% | [13]; 0.0025 µM 38.2% | [14]; 0.0025 µM 22.1% | [15]; 0.0025 µM 42.8% | [16]; 0.0025 µM 30.8% | [1]; 0.0025 µM 36.5% | [17]; 0.0025 µM 24.3% | [18]; 0.0025 µM 75.4% | [19]; 0.0025 µM 54%

BrC/C=C/C[P+](c1ccccc1)(c1ccccc1)c1ccccc1
active: [17]; 10 µM 2.3%
inactive: [2]; 10 µM 39.7% | [3]; 10 µM 17.5% | [4]; 10 µM 60.6% | [5]; 10 µM 77.4% | [6]; 10 µM 81.8% | [7]; 10 µM 58.7% | [8]; 10 µM 38.2% | [20]; 10 µM 10% | [9]; 10 µM 47.9% | [10]; 10 µM 37.3% | [11]; 10 µM 60% | [13]; 10 µM 46.6% | [14]; 10 µM 18.2% | [15]; 10 µM 22.4% | [16]; 10 µM 53.9% | [1]; 10 µM 52.8% | [18]; 10 µM 78.7% | [19]; 10 µM 70.2%

N#C/C(=C1C=C/C(=N\O)C(Cl)=C\1)c1ccccc1
active: [8]; 10 µM -32.2% | [20]; 10 µM 2.46% | [17]; 10 µM 1.14%
inactive: [2]; 10 µM 40.2% | [3]; 10 µM 20.9% | [4]; 10 µM 58.7% | [5]; 10 µM 20.6% | [6]; 10 µM 43.9% | [7]; 10 µM 27% | [10]; 10 µM 22.2% | [11]; 10 µM 23% | [12]; 10 µM 59.4% | [13]; 10 µM 80.5% | [15]; 10 µM 14.5% | [16]; 10 µM 46.8% | [1]; 10 µM 26.2%
